Laboratory results: PubChem BioAssay AID504332 (National Center for Advancing Translational Sciences (NCATS), 2011)
Out of some 350,000 compounds screened, about 31,000 (8.9%) were called active. Where a call stands in place of a potency, no number is given. Roughly 15% stayed inconclusive and do not appear here. This excerpt belongs to a sample that is enriched for actives. Values without a mark were called inactive. The call rests on the fitted dose curve; in most records, active means well fitted inhibition curve with a large enough effect; inconclusive means small, poorly fitted or top-dose-only effect; inactive means no such curve, though single readings can be large or run the other way.

The molecules below were run against Histone-lysine N-methyltransferase EHMT2 (Homo sapiens) (UniProt Q96KQ7) (assay: qHTS Assay for Inhibitors of Histone Lysine Methyltransferase G9a). Details: G9a H3K9 monomethylation, AlphaScreen, 2 h; series mostly up to 59 µM.
From the text: Methylated lysines, on the N-terminal tails of histone proteins serve as epigenetic markers to recruit factors that can then modify local chromatin structure to lead to functional consequences. G9a and other members of the SUV39 family of the SET domain-containing superfamily of histone lysine methyltransferases (HMT) have been identified to specifically methylate Lys9 of histone H3 (H3K9). G9a catalyzes the mono- and di-methylation of H3K9 in mammalian euchromatic regions, where the resulting H3K9me2 is indicative of transcriptional repression. […] The inhibition of G9a will result in transcriptional activation and work synergistically with DNA methyltransferase and histone deacetylase inhibitors, to kill cancer cells. This qHTS assay for identification of G9a inhibitors is a chemiluminescence based AlphaScreen (PerkinElmer). Methylation of biotinylated-histone peptide is measured through specific antibody-based detection, in conjunction with streptavidin-coated donor and anti-IgG antibody-coated acceptor beads. The method is particularly well suited for detection of inhibitors acting by the desired histone peptide competitive mechanism and is applicable to testing other HMTs. Although AlphaScreen has significant advantages with its utility in a variety of epigenetic target assays, the primary screening data provided in this deposition should be used with caution due to the prevalence of screening artifacts. An AlphaScreen counterscreen is highly recommended to be run against any putative actives to eliminate non specific artifacts. Alternatively, one can use other AlphaScreen assays in PubChem to filter out promiscuous hits. Quinn et al. A chemiluminescence-based method for identification of histone lysine methyltransferase inhibitors. Mol Biosyst 6(5): 782-8. 2010. PMID: 20567762 [2] Baell,Holloway. New substructure filters for removal of pan assay interference compounds (PAINS) from screening libraries and for their exclusion in bioassays. J Med Chem. 53(7):2719-40. 2010. PMID: 20131845 NIH Molecular Libraries Probe Production Network [MLPCN] NIH Chemical Genomics Center [NCGC] Structural Genomics Consortium (SGC) NIH Grant: 5U54 MH084681-02
To each well of a 1,536w plate, 2ul of HMT enzyme (final 20nM) were added, using a nanoliter dispenser. The G9a- and GLP-inhibitor BIX-01294 (CID: 25150857) are used as an intraplate control, with a 16-point titration in duplicate. A Kalypsys pin-tool transferred 23nl of library compound solution in DMSO to each well. Following a 15 min incubation of enzyme with compounds at room temperature, 1ul mixture of b-H3K9 peptide substrate (final 500nM) and SAM cofactor (final 20uM) were added. Reactions were allowed to proceed at room temperature for 2 hours. Methylated b-H3K9 peptide product was detected with 0.5 ug/mL rabbit polyclonal anti-monomethyl histone H3K9 antibody (Abcam Inc., Cambridge, MA) and 20 ug/mL each streptavidin-coated donor and anti-rabbit IgG acceptor AlphaScreen beads. Antibody and beads were added in a 1ul dispense, for a final volume of 4ul, and plates were incubated, protected from the light, for 10 min at room temperature. Microplates were then read on an EnVision multilabel plate reader using the 1,536 plate HTS AlphaScreen aperture (excitation time 80 ms, measurement time 240 ms).
Further: nearly all actives have a fitted effect of over 75% in size.
Potency means the concentration at half of the fitted maximal effect.

Sequence of Histone-lysine N-methyltransferase EHMT2 (Homo sapiens) (Q96KQ7 913-1193 limits assumed): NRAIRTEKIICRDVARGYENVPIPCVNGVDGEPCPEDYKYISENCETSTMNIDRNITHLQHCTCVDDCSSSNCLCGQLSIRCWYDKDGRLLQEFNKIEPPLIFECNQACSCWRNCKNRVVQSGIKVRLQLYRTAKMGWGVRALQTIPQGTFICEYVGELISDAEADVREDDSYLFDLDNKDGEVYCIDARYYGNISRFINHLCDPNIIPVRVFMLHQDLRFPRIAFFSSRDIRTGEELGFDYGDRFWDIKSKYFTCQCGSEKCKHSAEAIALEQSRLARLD

Row | SMILES | Potency | activity, negative = inhibition
1 | N#Cc1nc(/C=C/c2ccc(F)cc2)oc1NCc1ccc(F)cc1 | inactive | 
2 | Cc1ccccc1CNC(=O)C(=O)NCC(c1cccs1)S(=O)(=O)c1cccs1 (stereo unspecified) | inactive | 
3 | Cc1nn(Cc2ccccc2)c(C)c1C(=O)NCCN1C(=O)S/C(=C\c2ccc(F)cc2)C1=O | inactive | 
4 | Cc1cccc(-n2c(N)c(C(=O)N3CCN(C)CC3)sc2=S)c1 | 8.91 µM (active) | 
5 | COc1cccc(/C=N\NC(=O)C2=NNC(=O)C2C)c1O (stereo unspecified) | inactive | 
6 | CCc1c(C)[nH]c(=S)c(C#N)c1C | 1.12 µM (active) | 
7 | CCn1c(CNC(=O)c2ccco2)nnc1SCC(=O)Nc1cccc(F)c1 | inactive | 
8 | O=C(CN1CCN(Cc2ccccc2)CC1)Nc1ccc(F)c(F)c1 | 7.08 µM (active) | 
9 | OC(COc1cccc2ccccc12)CN1CCN(c2ccccn2)CC1 (stereo unspecified) | 50.1 µM (active) | 
10 | CS(=O)(=O)c1ccc2nc(NC(=O)C3CCCCC3)sc2c1 | inactive | 
11 | COC(=O)c1cnn(-c2ccc(C(=O)Nc3ccc(OC(F)(F)F)cc3)cc2)c1N | inactive | 
12 | COc1ccc(OC)c(CN2CCN(C(=O)CNC(=O)c3cc(C)cc(C)c3)CC2)c1 | inactive | 
13 | Cn1c(=O)c2[nH]c(NCC3CCCO3)nc2n(-c2ccccc2)c1=O (stereo unspecified) | 8.91 µM (active) | 
14 | O=C(Nc1cccc2cccnc12)c1cccc2c(Br)cccc12 | inactive | 
15 | O=C(COC(=O)c1cc(S(=O)(=O)N2CCOCC2)ccc1Cl)NCCc1ccccc1 |  | -2.95% [at 12.7 µM]
16 | COc1ccc(CCNC(=S)N2CCN(S(=O)(=O)c3ccc(Cl)cc3)CC2)cc1 |  | 37.1% [at 102 µM]
17 | Cc1ccc(NC(=O)CN2C(=O)C(c3ccc(F)cc3)=NC23CCCCCC3)c(C)c1 | inactive | 
18 | COc1ccc(-c2nc(S(=O)(=O)c3ccccc3)c(N3CCCCC3)o2)cc1 | inactive | 
19 | CC(=O)N/N=C/c1cc2c(cc1[N+](=O)[O-])OCO2 | inactive | 
20 | CCCCNC(=S)N/N=C1\CCCCc2ccccc21 | inactive | 
21 | CC(C)C(C)NC(=O)COc1nc2ccccc2nc1N(C)C1CCCCC1 (stereo unspecified) | inactive | 

Row | SMILES | Potency | activity, negative = inhibition
22 | COc1ccc(NC(=O)CSC2=Nc3ccccc3C3=NC(CC(=O)NCc4ccccc4OC)C(=O)N23)cc1Cl (stereo unspecified) | inactive | 
23 | Cn1c(=O)c2c(nc(NCCNC(=O)c3ccco3)n2Cc2ccccc2F)n(C)c1=O |  | 41.2% [at 102 µM]
24 | COc1ccc(CCNc2nc(-c3ccc(F)cc3)cc(C(F)(F)F)n2)cc1OC | inactive | 
25 | CC(C)C(=O)Nc1cccc(C(=O)Nc2ccc3c(c2)OCO3)c1 | inactive | 
26 | O=C(CN1CCN(c2ccc(O)cc2)CC1)Nc1cc(S(=O)(=O)N2CCOCC2)ccc1Cl | 3.16 µM (active) | 
27 | CC(=O)Nc1ccc(S(=O)(=O)Nc2ccc(N3CCOCC3)c(F)c2)cc1 | inactive | 
28 | CCc1ccc(CNC(=O)c2cc3c(=O)n(CC)c4ccccc4c3s2)cc1 | inactive | 
29 | COc1ccc2nc(SCc3ccccc3)nc(C)c2c1 | inactive | 
30 | O=C(NC(=S)Nc1ccc(Cl)c(C(=O)O)c1)c1cncc(Br)c1 | 44.7 µM (active) | 
31 | Cc1ccc(C(=O)/C=C/c2c(C)nn(-c3ccccc3)c2Cl)cc1 | inactive | 
32 | C#CCOc1ccccc1/C=C1/C(=O)ON=C1C | inactive | 
33 | COc1ccccc1NC(=O)C1CCCN1S(=O)(=O)c1ccc(Cl)cc1 (stereo unspecified) |  | 34.2% [at 102 µM]
34 | COC(=O)Cc1ccc(OCC(=O)NC2CCCC2)cc1 | inactive | 
35 | O=c1c2ccccc2nc2n1C(CSCc1cccc(C(F)(F)F)c1)CS2 (stereo unspecified) | inactive | 
36 | CC(NS(=O)(=O)c1ccc(Cl)cc1)C(=O)Nc1ccc2c(c1)OCCO2 (stereo unspecified) | inactive | 
37 | CCOCCCNc1nc(-c2ccccc2)nc2ccccc12 | inactive | 
38 | CCN1C(=O)c2cccc3c(S(=O)(=O)Nc4ccccc4O)ccc1c23 | 44.7 µM (active) | 
39 | CC(=O)Nc1ccc(C(=O)N(C2=NC(C)CS2)c2ccc(Cl)cc2)cc1 (stereo unspecified) | inactive | 
40 | COc1ccccc1OCCOc1ccc(/C=N/n2cnnc2)cc1 |  | -8.1% [at 12.7 µM]
41 | O=C(CN1CCSCC1)N/N=C/c1ccc(F)cc1F | 15.8 µM (active) | 
42 | O=C(NC1CC(=O)N(c2ccc(F)cc2)C1)C1CCCCC1 (stereo unspecified) | inactive | 

Row | SMILES | Potency | activity, negative = inhibition
43 | COc1ccc(C2CC(=O)Nc3cc(C)c(C)cc32)c(OC)c1OC (stereo unspecified) | inactive | 
44 | Cc1sc(NC(=O)C2=COCCO2)c(C#N)c1C | 11.2 µM (active) | 
45 | CCCN1C2CCCC1CC(NC(=O)NC13CC4CC(CC(C4)C1)C3)C2 (stereo unspecified) |  | -2.35% [at 0.501 µM]
46 | O=C(NCc1ccc(F)cc1)c1ccc(Cn2c(SCc3ccc(F)cc3)nc3cccnc32)cc1 | inactive | 
47 | COc1cc(NC(=O)c2cccnc2SC)cc(OC)c1 | inactive | 
48 | CCOC(=O)CNC(=O)N1c2ccccc2Sc2ccccc21 | inactive | 
49 | CC(NC(=O)CCc1cn(Cc2ccccc2Cl)c2ccccc12)c1ccccc1 (stereo unspecified) | inactive | 
50 | COc1ccc(CCNS(=O)(=O)c2cccc([N+](=O)[O-])c2)cc1 | inactive | 
51 | CCC(C)Sc1nc2c(c(=O)[nH]c(=O)n2C)n1CC(O)COc1cccc2ccccc12 (stereo unspecified) | 7.94 µM (active) | 
52 | Cc1ccc(CNC(=O)c2cc(-c3ccccc3C)n(CC3CC(c4cccc([N+](=O)[O-])c4)=NO3)n2)cc1 (stereo unspecified) |  | -36.4% [at 2.33 µM]
53 | COc1cccc(NC(=O)COc2cc(C)cc3oc(=O)cc(C)c23)c1 | inactive | 
54 | COc1ccc(N2CCN(S(=O)(=O)c3ccc4c(c3)NC(=O)C(C)C(=O)N4)CC2)cc1 (stereo unspecified) | inactive | 
55 | COc1ccc(CNC(=O)c2ccc3c(c2)nc2n3CCOC2)c(OC)c1 | inactive | 
56 | CCN(CC)c1ccc(NC(=O)Cn2nc3c(cc2=O)CCCC3)c(C)c1 | 11.2 µM (active) | 
57 | COc1cc(NS(=O)(=O)c2ccc(NC(=O)c3ccc([N+](=O)[O-])cc3)cc2)ncn1 | inactive | 
58 | COc1ccccc1CNCc1ccc(C(=O)O)s1 | inactive | 
59 | Cc1ccc(CN2COc3cc(C)c4c(oc(=O)c5ccccc54)c3C2)cc1 | 12.6 µM (active) | 
60 | Cc1ccc(NC(=O)CN(C)C(=O)c2ccc(Br)o2)cc1 |  | -5.82% [at 102 µM]
61 | Cc1cc(SCC(=O)c2ccccc2)nc(SCC(=O)c2ccccc2)n1 |  | 52.4% [at 102 µM]
